Laboratory results published in PubChem BioAssay AID1159580 (chemical genetic matrix, 2015).
Hit rate of the full screen: of about 5,500 compounds, about 2,000 (36%) were called active. Not shown: some 18% with an inconclusive outcome. No stated cut-off is given here; in the data, active means normalized growth mostly below about 0.91 (no sharp cut-off); inconclusive means no clear call, values can overlap the other calls; inactive means mostly above about 0.92. This is one part of the list.

Assay: chemical genetic growth profiling, strain panel (AID 1159580);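 further: tested at 20 µM; growth read once vehicle control cultures reached saturation at 30 °C; 1 = growth at the plate median or of vehicle wells; lower values mean less growth of the strain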
Details: growth OD

Measured: normalized growth

O=c1[nH]c(=O)n(C2C[C@H](O)[C@@H](CO)O2)cc1C(F)(F)F (stereo partly specified)
inactive: S. cerevisiae deletion strains, locus YKL009W, strain mrt4, active compounds read low 0.981 | S. cerevisiae deletion strains, locus YKL068W, active compounds read low 0.978 | S. cerevisiae deletion strains, locus YKL085W, strain MDH1 (second series), active compounds read low 0.974 | S. cerevisiae deletion strains, locus YKL085W, strain MDH1, active compounds read low 0.974 | S. cerevisiae deletion strains, locus YKL160W, strain elf1, active compounds read low 0.954 | S. cerevisiae deletion strains, locus YKL190W, strain CNB1, active compounds read low 0.996 | S. cerevisiae deletion strains, locus YKR001C, strain vps1, active compounds read low 0.982 | S. cerevisiae deletion strains, locus YKR026C, strain gcn3, active compounds read low 0.973 | S. cerevisiae deletion strains, locus YKR091W, strain srl3, active compounds read low 0.96 | S. cerevisiae deletion strains, locus YLL001W, strain dnm1, active compounds read low 0.994 | S. cerevisiae deletion strains, locus YLL026W, active compounds read low 0.962 | S. cerevisiae deletion strains, locus YLL041C, strain sdh2, active compounds read low 0.954 | S. cerevisiae deletion strains, locus YLR027C, strain aat2, active compounds read low 0.965 | S. cerevisiae deletion strains, locus YLR039C, strain RIC1, active compounds read low 0.934 | S. cerevisiae deletion strains, locus YLR058C, strain SHM2, active compounds read low 0.968 | S. cerevisiae deletion strains, locus YLR102C, strain apc9, active compounds read low 0.98 | S. cerevisiae deletion strains, locus YLR113W, strain HOG1, active compounds read low 0.996 | S. cerevisiae deletion strains, locus YLR221C, strain rsa3, active compounds read low 0.988 | S. cerevisiae deletion strains, locus YLR258W, strain gsy2, active compounds read low 0.965 | S. cerevisiae deletion strains, locus YLR262C, strain YPT6 (second series), active compounds read low 0.936 | S. cerevisiae deletion strains, locus YLR262C, strain YPT6, active compounds read low 0.955 | S. cerevisiae deletion strains, locus YLR268W, strain sec22, active compounds read low 0.962 | S. cerevisiae deletion strains, locus YLR320W, strain mms22, active compounds read low 1 | S. cerevisiae deletion strains, locus YLR330W, strain CHS5, active compounds read low 0.988 | S. cerevisiae deletion strains, locus YLR342W, strain FKS1 (second series), active compounds read low 1 | S. cerevisiae deletion strains, locus YLR342W, strain FKS1, active compounds read low 0.966 | S. cerevisiae deletion strains, locus YLR357W, strain rsc2, active compounds read low 0.981 | S. cerevisiae deletion strains, locus YLR370C, strain arc18, active compounds read low 0.947 | S. cerevisiae deletion strains, locus YLR371W, strain rom2, active compounds read low 0.97 | S. cerevisiae deletion strains, locus YLR384C, strain iki3, active compounds read low 0.952 | S. cerevisiae deletion strains, locus YLR418C, strain cdc73, active compounds read low 0.975 | S. cerevisiae deletion strains, locus YML016C, strain PPZ1, active compounds read low 0.993 | S. cerevisiae deletion strains, locus YML032C, strain rad52, active compounds read low 0.979 | S. cerevisiae deletion strains, locus YML120C, strain ndi1, active compounds read low 0.992 | S. cerevisiae deletion strains, locus YML124C, strain tub3, active compounds read low 0.972 | S. cerevisiae deletion strains, locus YMR058W, strain fet3, active compounds read low 0.952 | S. cerevisiae deletion strains, locus YMR078C, strain ctf18, active compounds read low 0.972 | S. cerevisiae deletion strains, locus YMR125W, strain sto1, active compounds read low 0.95 | S. cerevisiae deletion strains, locus YMR129W, active compounds read low 0.967 | S. cerevisiae deletion strains, locus YMR205C, strain PFK2, active compounds read low 0.983 | S. cerevisiae deletion strains, locus YMR223W, strain ubp8, active compounds read low 0.988 | S. cerevisiae deletion strains, locus YMR231W, strain pep5, active compounds read low 0.981 | S. cerevisiae deletion strains, locus YMR263W, strain SAP30, active compounds read low 1 | S. cerevisiae deletion strains, locus YMR307W, strain GAS1, active compounds read low 0.978 | S. cerevisiae deletion strains, locus YNL067W, strain RPL9B, active compounds read low 0.992 | S. cerevisiae deletion strains, locus YNL071W, strain lat1, active compounds read low 1 | S. cerevisiae deletion strains, locus YNL128W, strain TEP1, active compounds read low 0.976 | S. cerevisiae deletion strains, locus YNL153C, strain GIM3, active compounds read low 0.992 | S. cerevisiae deletion strains, locus YNL183C, strain NPR1, active compounds read low 0.966 | S. cerevisiae deletion strains, locus YNL209W, strain ssb2, active compounds read low 0.961 | S. cerevisiae deletion strains, locus YNL233W, strain BNI4, active compounds read low 0.978 | S. cerevisiae deletion strains, locus YNL248C, strain rpa49, active compounds read low 0.926 | S. cerevisiae deletion strains, locus YNL250W, strain rad50, active compounds read low 0.951 | S. cerevisiae deletion strains, locus YNL271C, strain bni1, active compounds read low 0.983 | S. cerevisiae deletion strains, locus YNL298W, strain CLA4, active compounds read low 0.971 | S. cerevisiae deletion strains, locus YNL307C, strain MCK1, active compounds read low 0.972 | S. cerevisiae deletion strains, locus YNL322C, strain KRE1 (second series), active compounds read low 0.935 | S. cerevisiae deletion strains, locus YNL322C, strain KRE1, active compounds read low 0.989 | S. cerevisiae deletion strains, locus YNR049C, strain mso1, active compounds read low 0.957 | S. cerevisiae deletion strains, locus YNR052C, strain pop2, active compounds read low 0.992 | S. cerevisiae deletion strains, locus YOL006C, strain TOP1, active compounds read low 0.969 | S. cerevisiae deletion strains, locus YOL012C, strain htz1 0.749 | S. cerevisiae deletion strains, locus YOL147C, strain pex11, active compounds read low 0.974 | S. cerevisiae deletion strains, locus YOR001W, strain rrp6, active compounds read low 0.99 | S. cerevisiae deletion strains, locus YOR061W, strain CKA2, active compounds read low 0.987 | S. cerevisiae deletion strains, locus YOR069W, strain VPS5, active compounds read low 0.983 | S. cerevisiae deletion strains, locus YOR070C, strain gyp1, active compounds read low 0.977 | S. cerevisiae deletion strains, locus YOR080W, strain dia2, active compounds read low 0.96 | S. cerevisiae deletion strains, locus YOR083W, strain WHI5, active compounds read low 0.917 | S. cerevisiae deletion strains, locus YOR106W, strain vam3, active compounds read low 0.95 | S. cerevisiae deletion strains, locus YOR136W, strain idh2, active compounds read low 0.978 | S. cerevisiae deletion strains, locus YOR144C, strain elg1, active compounds read low 0.97 | S. cerevisiae deletion strains, locus YOR184W, strain ser1, active compounds read low 0.983 | S. cerevisiae deletion strains, locus YOR231W, strain MKK1, active compounds read low 0.992 | S. cerevisiae deletion strains, locus YOR265W, strain rbl2, active compounds read low 0.971 | S. cerevisiae deletion strains, locus YOR270C, strain vph1, active compounds read low 0.948 | S. cerevisiae deletion strains, locus YOR290C, strain snf2, active compounds read low 0.949 | S. cerevisiae deletion strains, locus YOR316C, strain cot1, active compounds read low 0.983 | S. cerevisiae deletion strains, locus YPL051W, strain arl3, active compounds read low 0.981 | S. cerevisiae deletion strains, locus YPL055C, strain LGE1, active compounds read low 0.985 | S. cerevisiae deletion strains, locus YPL078C, strain atp4, active compounds read low 0.988 | S. cerevisiae deletion strains, locus YPL106C, strain sse1, active compounds read low 0.944 | S. cerevisiae deletion strains, locus YPL240C, strain hsp82, active compounds read low 0.969 | S. cerevisiae deletion strains, locus YPL241C, strain CIN2, active compounds read low 0.983 | S. cerevisiae deletion strains, locus YPL256C, strain CLN2, active compounds read low 1.04 | S. cerevisiae deletion strains, locus YPR119W, strain clb2, active compounds read low 0.987 | S. cerevisiae deletion strains, locus YPR141C, strain kar3, active compounds read low 0.959 | S. cerevisiae deletion strains, locus YPR163C, strain tif3, active compounds read low 0.972 | S. cerevisiae deletion strains, locus YPR167C, strain met16, active compounds read low 0.971 | S. cerevisiae deletion strains, strain wtn01, active compounds read low 0.985 | S. cerevisiae strains, strain wild type, active compounds read low 0.985
